# Laboratory results: paper PMC7826789 (International Journal of Molecular Sciences, 2021)
# Assays:
# Conditions in all cases: Compound Concentration (nM):1000
# [1] = tested on: AAK1
# [2] = tested on: ABL1(E255K)-phosphorylated
# [3] = tested on: ABL1(F317I)-nonphosphorylated
# [4] = tested on: ABL1(F317I)-phosphorylated
# [5] = tested on: ABL1(F317L)-nonphosphorylated
# [6] = tested on: ABL1(F317L)-phosphorylated
# [7] = tested on: ABL1(H396P)-nonphosphorylated
# [8] = tested on: ABL1(H396P)-phosphorylated
# [9] = tested on: ABL1(M351T)-phosphorylated
# [10] = tested on: ABL1(Q252H)-nonphosphorylated
# 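Further: KINOMEscan scanMAX binding as percent activity remaining versus control; lower means stronger binding.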
smiles,measurement,setting,value
NS(=O)(=O)c1ccc(N/N=C2\C(=O)Nc3ccc(C(=O)NCCc4c[nH]cn4)cc32)cc1 [GW300660X],Percent Control,[1],100%
same,Percent Control,[2],100%
same,Percent Control,[3],100%
same,Percent Control,[4],77%
same,Percent Control,[5],98%
same,Percent Control,[6],100%
same,Percent Control,[7],93%
same,Percent Control,[8],100%
same,Percent Control,[9],100%
same,Percent Control,[10],99%
COc1ccc(COc2ccc(Cc3cnc(N)nc3N)cc2OC)cc1 [GW632580X],Percent Control,[1],94%
same,Percent Control,[2],75%
same,Percent Control,[3],99%
same,Percent Control,[4],95%
same,Percent Control,[5],100%
same,Percent Control,[6],93%
same,Percent Control,[7],88%
same,Percent Control,[8],86%
same,Percent Control,[9],85%
same,Percent Control,[10],88%
COc1cc(N2CCN(C(C)C)CC2)ccc1Nc1nc(Nc2ccc(F)cc2C(=O)NC[C@@H](O)CO)c2cc[nH]c2n1 [GSK1392956A],Percent Control,[1],64%
same,Percent Control,[2],100%
same,Percent Control,[3],100%
same,Percent Control,[4],87%
same,Percent Control,[5],95%
same,Percent Control,[6],49%
same,Percent Control,[7],97%
same,Percent Control,[8],100%
same,Percent Control,[9],97%
same,Percent Control,[10],100%
CCn1c(-c2nonc2N)nc2c(C#CC(C)(C)O)nc(OCCNC)cc21.Cl [GSK949675],Percent Control,[1],100%
same,Percent Control,[2],98%
same,Percent Control,[3],100%
same,Percent Control,[4],100%
same,Percent Control,[5],100%
same,Percent Control,[6],100%
same,Percent Control,[7],85%
same,Percent Control,[8],93%
same,Percent Control,[9],100%
same,Percent Control,[10],100%
COc1ccc2[nH]c3c4[nH]c5ccc(OC)cc5c4c4c(c3c2c1)C(=O)NC4=O [GW296115X],Percent Control,[1],53%
same,Percent Control,[2],64%
same,Percent Control,[3],87%
same,Percent Control,[4],73%
same,Percent Control,[5],84%
same,Percent Control,[6],75%
same,Percent Control,[7],34%
same,Percent Control,[8],65%
same,Percent Control,[9],68%
same,Percent Control,[10],28%
CN(C)c1cc2c(Nc3ccc4c(cnn4Cc4ccccc4)c3)ncnc2cn1 [GW282974X],Percent Control,[1],75%
same,Percent Control,[2],59%
same,Percent Control,[3],84%
same,Percent Control,[4],91%
same,Percent Control,[5],99%
same,Percent Control,[6],50%
same,Percent Control,[8],63%
same,Percent Control,[9],100%
same,Percent Control,[10],48%
COc1ccc2c(-c3ccnc(Nc4cccc(OC(F)(F)F)c4)n3)cnn2n1 [GW810372X],Percent Control,[1],69%
same,Percent Control,[2],100%
same,Percent Control,[3],100%
same,Percent Control,[4],100%
same,Percent Control,[5],100%
same,Percent Control,[6],100%
same,Percent Control,[7],87%
same,Percent Control,[8],100%
same,Percent Control,[9],97%
same,Percent Control,[10],98%
COc1cccc(-n2ncc3c(N/N=C/c4ccncc4)ncnc32)c1 [GW784752X],Percent Control,[1],85%
same,Percent Control,[2],1.5%
same,Percent Control,[3],100%
same,Percent Control,[4],78%
same,Percent Control,[5],98%
same,Percent Control,[6],24%
same,Percent Control,[7],0%
same,Percent Control,[8],1.5%
same,Percent Control,[9],0%
same,Percent Control,[10],0%
COc1cc2ncnc(Nc3ccc4c(cnn4Cc4ccccc4)c3)c2cc1OC.Cl [GW282449A],Percent Control,[1],100%
same,Percent Control,[2],100%
same,Percent Control,[3],100%
same,Percent Control,[4],81%
same,Percent Control,[5],93%
same,Percent Control,[6],60%
same,Percent Control,[7],80%
same,Percent Control,[8],100%
same,Percent Control,[9],100%
same,Percent Control,[10],96%
Cc1cc(O)cc(C)c1/C=C/c1cncc(C(N)=O)c1 [GW435821X],Percent Control,[1],100%
same,Percent Control,[2],6.8%
same,Percent Control,[3],90%
same,Percent Control,[4],32%
same,Percent Control,[5],37%
same,Percent Control,[6],9%
same,Percent Control,[7],4.9%
same,Percent Control,[8],14%
same,Percent Control,[9],15%
same,Percent Control,[10],7.9%
O=C(Nc1n[nH]c2nc(-c3ccc(O)cc3)c(Br)cc12)C1CC1 [SB-725317],Percent Control,[1],79%
same,Percent Control,[2],26%
same,Percent Control,[3],100%
same,Percent Control,[4],80%
same,Percent Control,[5],100%
same,Percent Control,[6],100%
same,Percent Control,[7],1.9%
same,Percent Control,[8],28%
same,Percent Control,[9],33%
same,Percent Control,[10],7%
C/C(Nc1ccc(S(N)(=O)=O)cc1)=C1/C(=O)Nc2ccccc21 [GW335962X],Percent Control,[1],67%
same,Percent Control,[2],82%
same,Percent Control,[3],88%
same,Percent Control,[4],83%
same,Percent Control,[5],100%
same,Percent Control,[6],89%
same,Percent Control,[7],72%
same,Percent Control,[8],91%
same,Percent Control,[9],82%
same,Percent Control,[10],76%
